Drawing on PubChem BioAssay AID602393 (Broad Institute, 2012), this text covers reporter increase for 21 molecules.

About 7,000 (2%) of roughly 350,000 compounds were called active. The sample as a whole holds a higher share of actives than the screen did. Values without a mark were called inactive. No stated cut-off is given here; in the data, active means activation above about 40%; inconclusive means no clear call, values can overlap the other calls; inactive means below that.

This experiment is described as follows: raisers of Bmi1 knock-in reporter signal – mouse ES cells, Bmi1 luciferase knock-in, single point, esBAF inhibitor project, primary screen (AID 602393).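 Further: 0% = median of the plate's neutral control wells and 100% = double that signal; a rise in the Bmi1 reporter signal indicates esBAF inhibition.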 Conditions: 24 h, at 12.5 µM, stronger effect = higher value, 100% = twice the neutral-well signal.
`Cc1ccc(CN(C)C[C@H]2OCc3cn(nn3)CCCC(=O)N([C@@H](C)CO)C[C@H]2C)cc1`: the reporter increase was 3.63%.

With `C[C@H](CO)N1C[C@H](C)[C@@H](CN(C)S(=O)(=O)c2ccc(Cl)cc2)Oc2ccc(NS(C)(=O)=O)cc2CC1=O`, the reporter increase is -2.32%. As for `O=C(O)CC1=C(Nc2ccccc2)C(=O)N(c2ccccc2)C1c1ccc(Cl)cc1` (stereo unspecified), the figure is 49.1% (active).

With `CC(C)CNS(=O)(=O)c1ccc(C(=O)Nc2ccc3c(c2)OCO3)cc1`, the reporter increase was -0.727%.

Regarding `COc1cccc(C(=O)NNC(=O)/C=C/c2ccccc2)c1`, the reporter increase is -6.98%. Turning to `O=C(C[C@@H]1CC[C@H]2[C@@H](COC[C@@H](O)CN2CC2CC2)O1)NCc1ccc(Cl)cc1`, the reporter increase was -7.82%. As for `COc1ccccc1/C=C/C(=O)NC1CC2CCC1C2` (stereo unspecified), the figure is 28.1%; as for `CN1C(=O)c2cc(NC(=O)c3ccc(Cl)cc3)ccc2OC[C@@H]2O[C@@H](CC(=O)O)CC[C@H]21`, 5.97%. As for `O=C(COC(=O)c1cccc(Cl)c1Cl)NC1CCCCCC1`, the figure is -2.51%; as for `COc1ccc(-n2c(SC)nc(O)cc2=O)cc1`, -1.49%. As for `Nc1scc(-c2ccncc2)c1Cl`, the figure is 47.9% (active). Consider `CCCNC(=O)[C@H]1[C@H](CO)[C@H]2Cn3c(ccc(C4=CCCC4)c3=O)[C@H]2N1C(=O)CC1CC1`, for which the reporter increase is -1.14%. As for `CC(C)NC(=O)N[C@H]1C=C[C@H](CC(=O)NCCN2CCCC2)O[C@@H]1CO`, the figure is -2.39%; as for `COc1ccc(NC(=O)Nc2cccc3c2O[C@H](CN(C)Cc2ccc(Cl)c(Cl)c2)[C@H](C)CN([C@@H](C)CO)C3=O)cc1`, 4.75%. Consider `O=C(C[C@@H]1C[C@H]2c3cc(NS(=O)(=O)c4ccc(F)cc4)ccc3O[C@H]2[C@@H](CO)O1)NCc1ccccc1F`, for which the reporter increase was 12.4%. Regarding `CCc1c(C)sc(NC(=O)c2cccs2)c1C(N)=O`, the reporter increase was 57.1% (active).

Turning to `CC(C)CC#Cc1cnc2c(c1)C(=O)N([C@H](C)CO)C[C@H](C)[C@@H](CN(C)C(=O)Cc1cccnc1)O2`, the reporter increase was -2.07%. As for `CCOc1ccc(Nc2oc(Cc3ccccc3)nc2C#N)cc1`, the figure is 52% (active); as for `C[C@H](CO)N1C[C@H](C)[C@H](CN(C)CC2CCCCC2)Oc2c(NC(=O)c3cnccn3)cccc2C1=O`, -2.88%; as for `C[C@@H]1CCCCO[C@H](CN(C)C(=O)NC2CCCCC2)[C@H](C)CN([C@H](C)CO)C(=O)c2cc(NC(=O)Nc3ccc(F)cc3)ccc2O1`, 4.59%. As for `O=C(c1ccccc1)N1CC[C@H]2[C@H](CO)Nc3ccc(-c4ccc(F)cc4)cc3[C@H]21`, the figure is -5.91%.
